Experimental data reported in PubChem BioAssay (NCATS).
Results filed as inconclusive are left out. The source made the active and inactive calls. Calls follow the shape of the dose curve; as a rule, active = well fitted inhibition curve with a large enough effect; inconclusive = small, poorly fitted or top-dose-only effect; inactive = flat fitted curve, though single readings scatter.

Tested on: CRL-7250
Test: Cytotoxic Profiling of Annotated Libraries Using Quantitative High-Throughput Screening (AID 1296008); also: nearly all actives have a fitted effect of over 60% in size
Conditions: Five cell lines viability, CellTiter-Glo ATP luminescence, 48-72 h; max response: hits give low values
Description: Cell-based phenotypic screening is a commonly used approach to discover biological pathways, novel drug targets, chemical probes and high-quality hit-to-lead molecules. Many hits identified from high-throughput screening campaign are ruled out through a series of follow-up potency, selectivity/specificity, and cytotoxicity assays. Prioritization of molecules with little or no cytotoxicity for a more in-depth downstream evaluation influence the future direction of projects, so cytotoxicity profiling of the screening libraries at early stage is essential for increasing the likelihood of candidate success. […] For the annotated library, we also examined the primary targets and mechanistic pathways regularly associated with cell death. To our knowledge, this is the first study to use high-throughput screening to profile large libraries for cytotoxicity assessment in both normal and cancer cell lines. In summary, the results generated here constitutes a valuable resource for the scientific community and provides insight on identifying cytotoxic compounds with particular mechanisms of action, and prioritizing compounds with suitable cytotoxicity profile for further evaluation.
A pintool (Kalypsys) was used to transfer 23 nL of compound solution to the 1536-well assay plates. After 48 or 72 hr incubation at 37 degree Celsius, 5% CO2 and 95% humidity, 2.5 uL of CellTiter-Glo (Promega) was dispensed into each well using a dispenser (Aspect Automation, St. Paul, MN) with solenoid valves (Lee Valves, Westbrook CT). Plates were left at room temperature for 10 min before imaging the ATP-coupled luminescence using a ViewLux microplate imager (PerkinElmer, Waltham, MA).
% is scaled to controls: 0 for no effect and ±100 for the full control effect; potency is read from the fitted curve at half-maximal effect.

| SMILES | Potency | max response | outcome |
| --- | --- | --- | --- |
| Cc1[nH]c(/C=C2\C(=O)Nc3ccc(F)cc32)c(C)c1C(=O)NC[C@H](O)CN1CCOCC1 | 6.51 µM (active) | – | – |
| C=C1CC[C@@H]2[C@](C)(CO)[C@H](O)CC[C@@]2(C)[C@@H]1C/C=C1/C(=O)OC[C@@H]1O | – | -17.3% (inactive) | – |
| Cc1ccc(CCCO)c(NCc2ccc3nc(NCCCN4CCOCC4)n(Cc4nc(C)ccc4O)c3c2)c1 | 23.1 µM (active) | – | – |
| CCC[C@@H](NC(=O)N1C(=O)C(CC)(CC)[C@@H]1Oc1ccc(C(=O)N2CCN(C)CC2)cc1)c1ccc2c(c1)OCO2 | – | -1.89% (inactive) | – |
| OCC(CO)(CO)NCC(O)Cn1c2ccc(Cl)cc2c2cc(Cl)ccc21 (stereo not given) | – | -2.15% (inactive) | – |
| C/C=C(/COC(=O)/C(C)=C/C)C(=O)OC/C=C/c1ccc(OC)cc1 | – | -7.59% (inactive) | – |
| CCOC(=O)c1cnn(-c2ccc(NC(=O)C(Cl)=C(Cl)Cl)cc2)c1C(F)(F)F | 20.6 µM (active) | – | – |
| Cn1cnc(-c2nccc3c(=O)[nH]c(OCCCC(F)(F)F)nc23)c1 | 5.8 µM (active) | – | – |
| CCCCOc1ccc(-c2cncc(C(=O)NCc3cccnc3N3CCOCC3)c2)cc1Cl | – | -9.28% (inactive) | – |
| CCN(CC)c1ccc(C(=C2C=CC(=[N+](CC)CC)C=C2)c2cc(S(=O)(=O)O)ccc2S(=O)(=O)[O-])cc1 | 5.31 µM (active) | – | – |
| Cn1nccc1Nc1nccc(-c2ccn([C@H](CO)c3ccc(Cl)c(F)c3)c(=O)c2)n1 | – | – | inactive |
| CC1(C)CC[C@]2(C(=O)OC3OC(CO)C(O)C(O)C3O)CC[C@]3(C)C(=CCC4[C@@]5(C)CC[C@H](OC6OC(C(=O)O)C(O)C(O)C6O)C(CO)(CO)C5CC[C@]43C)[C@@H]2C1 (stereo not given in full) | 2.46 µM (active) | – | – |
| CC1CCC2C(C)(C)C(O)CCC2(C)C12Cc1c(O)cc3c(c1O2)CN(C(CCCN=C(N)N)C(=O)O)C3=O (stereo not given) | – | – | inactive |
| Cc1ccc2c(Nc3ccc(Cl)cc3)nccc2c1Nc1ncccc1-c1ncnc2nc[nH]c12 | 14.6 µM (active) | – | – |
| O=S(=O)(c1cccc2ccccc12)n1ccc2ccc(N3CCN4CCCC4C3)cc21 (stereo not given) | – | -10.4% (inactive) | – |
| O=C(c1ccc(F)c(F)c1Nc1ccc(I)cc1F)N1CC(O)(C2CCCCN2)C1 (stereo not given) | 9.2 µM (active) | – | – |
| CC(=O)c1c(OCCN2CCCCC2)c(OCCC(C)c2ccc(F)cc2)c2oc(C)nc2c1C (stereo not given) | – | -7.29% (inactive) | – |
| Cc1ccccc1C(=O)Nc1ccc(C(=O)N2CCC[C@@H](O)c3cc(Cl)ccc32)c(C)c1 | – | -3.25% (inactive) | – |
| C=C(C)[C@@H]1CC[C@]2(C(=O)O)CC[C@]3(C)C(CCC4[C@@]5(C)C[C@@H](O)[C@H](O)C(C)(C)C5CC[C@]43C)C12 (stereo not given in full) | – | 4.85% (inactive) | – |
| CN(Cc1ccc(C(=O)O)cc1)c1ccc(OCc2c(-c3c(Cl)cccc3Cl)noc2C2CC2)nc1C(F)(F)F | – | – | inactive |

| SMILES | Potency | max response | outcome |
| --- | --- | --- | --- |
| COc1ccccc1-c1cc(Nc2cccc(CS(N)(=O)=O)c2)ncn1 | 16.4 µM (active) | – | – |
| CCOC(=O)c1cccc(CNc2ccc(N(C)C(=O)Nc3ccccc3)cc2)c1 | 1.3 µM (active) | – | – |
| CC(C)(C)c1ccc(CNC(=S)NCc2ccc(NS(C)(=O)=O)c(F)c2)cc1 | – | -28.3% (inactive) | – |
| Cn1c(NC[C@@H](N)Cc2ccccc2)nc(-c2ccncc2)c(-c2ccc3ccccc3c2)c1=O | – | -1.38% (inactive) | – |
| CN(C)CCCNc1nc(CN2CCN(C(c3ccc(Cl)cc3)c3ccc(Cl)cc3)CC2)nc2ccccc12 | – | 1.9% (inactive) | – |
| COc1cccc(CNC(=O)Nc2nc(-c3ccncc3)cs2)c1 | – | -25.8% (inactive) | – |
| COCCOCCOc1ccc(C2=N[C@@](C)(C(=O)O)CS2)c(O)c1 | – | -74.5% (inactive) | – |
| CC1CCC(n2c3cnccc3c3cnc(Nc4ccc5c(n4)CCN(C(=O)CO)C5)nc32)CC1 (stereo not given) | – | -12.2% (inactive) | – |
| O=C(c1ccc(F)c(F)c1Nc1ccc(I)cc1F)N1CC(O)([C@@H]2CCCCN2)C1 | 7.31 µM (active) | – | – |
| CCC(=O)c1cc(-c2ccc(Cl)cc2)n(-c2ccc(S(N)(=O)=O)cc2)c1C | – | – | inactive |
| CC1CCN(c2cc(NC(=O)c3ccccc3)ncn2)CC1 | – | -6.14% (inactive) | – |
| CC(=O)N1c2ccc(-c3ccc(C(=O)O)cc3)cc2C(Nc2ccc(Cl)cc2)CC1C (stereo not given) | 1.03 µM (active) | – | – |
| N#Cc1c[nH]c2c(C(=O)N3CCN(CCc4ccc(F)cc4)CC3)cccc12 | – | – | inactive |
| COc1cc(-c2cc(-c3ccc(N4CCNCC4)cc3)cnc2C)cc(OC)c1OC | – | – | inactive |
| CC1OC2OC3C(OCC(O)C3O)OC(=O)C34CCC(C)(C)CC3C3=CCC5C6(C)CC(O)C(OC7OC(CO)C(O)C(O)C7OC7OCC(OC(=O)CC(C)(O)CC(=O)OC1C(OC1OCC(O)C(O)C1O)C2O)C(O)C7O)C(C)(CO)C6CCC5(C)C3(C)CC4O (stereo not given) | 7.96 µM (active) | – | – |
| CN(C)C(=O)c1cc2cnc(Nc3ccc(N4CCNCC4)cn3)nc2n1C1CCCC1 | – | 3.25% (inactive) | – |
| CNc1ccc([N+](=O)[O-])cc1-n1cnc(-c2ccc(C(F)(F)F)cc2)c1 | – | 1.42% (inactive) | – |
| N#CCC(C1CCCC1)n1cc(-c2ncnc3[nH]ccc23)cn1 (stereo not given) | – | -27.8% (inactive) | – |
| CC[C@H](CO)Nc1nc(Nc2cccc(-c3ccccn3)c2)c2ncn(C(C)C)c2n1 | – | -6.96% (inactive) | – |
| COc1ccc2c(c1)C[C@H](C(=O)Nc1ccc(-c3cn[nH]c3)cc1OCCN(C)C)CO2 | 20.6 µM (active) | – | – |
